Screening results from PubChem.
PLC-gamma1 inh – blocks human PLC-gamma1 enzyme activity; purified PLC-gamma1, fluorogenic substrate, fluorescence; inhibition, % at 12.2 µM; 0.84% of 370,000 active; AID 720700; in the data active = inhibition above about 9.5%
PLCb3 inh – PLC-beta3 (human) inhibition, primary screen; inhibition, % at 12.2 µM; Q01970; AID 720704; Purified PLC-beta3, fluorogenic substrate, fluorescence; 0.18% of 370,000 active; in the data active = inhibition above about 11%
NPR1 activator – GC-A (human) enzyme activation; HEK293 GC-A cells, cGMP TR-FRET, EC30 ANP; 0% at EC30 ANP, 100% saturating ANP; activation, % at 10 µM; 0.14% of 370,000 active; P16066; AID 1671463; in the data active = activation above about 40%
NPR2 activator – GC-B (human) receptor activation | P20594 | HEK293-GC-B cells, CNP EC30, cGMP TR-FRET; 0% at EC30 CNP, 100% saturating CNP | activation, % at 10 µM | 0.11% of 370,000 active | AID 1920062;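 active = activation at 10 µM reaching about 35% in either raw or pattern-adjusted values, limit read from the data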
Target sequence (P20594 whole entry, looked up): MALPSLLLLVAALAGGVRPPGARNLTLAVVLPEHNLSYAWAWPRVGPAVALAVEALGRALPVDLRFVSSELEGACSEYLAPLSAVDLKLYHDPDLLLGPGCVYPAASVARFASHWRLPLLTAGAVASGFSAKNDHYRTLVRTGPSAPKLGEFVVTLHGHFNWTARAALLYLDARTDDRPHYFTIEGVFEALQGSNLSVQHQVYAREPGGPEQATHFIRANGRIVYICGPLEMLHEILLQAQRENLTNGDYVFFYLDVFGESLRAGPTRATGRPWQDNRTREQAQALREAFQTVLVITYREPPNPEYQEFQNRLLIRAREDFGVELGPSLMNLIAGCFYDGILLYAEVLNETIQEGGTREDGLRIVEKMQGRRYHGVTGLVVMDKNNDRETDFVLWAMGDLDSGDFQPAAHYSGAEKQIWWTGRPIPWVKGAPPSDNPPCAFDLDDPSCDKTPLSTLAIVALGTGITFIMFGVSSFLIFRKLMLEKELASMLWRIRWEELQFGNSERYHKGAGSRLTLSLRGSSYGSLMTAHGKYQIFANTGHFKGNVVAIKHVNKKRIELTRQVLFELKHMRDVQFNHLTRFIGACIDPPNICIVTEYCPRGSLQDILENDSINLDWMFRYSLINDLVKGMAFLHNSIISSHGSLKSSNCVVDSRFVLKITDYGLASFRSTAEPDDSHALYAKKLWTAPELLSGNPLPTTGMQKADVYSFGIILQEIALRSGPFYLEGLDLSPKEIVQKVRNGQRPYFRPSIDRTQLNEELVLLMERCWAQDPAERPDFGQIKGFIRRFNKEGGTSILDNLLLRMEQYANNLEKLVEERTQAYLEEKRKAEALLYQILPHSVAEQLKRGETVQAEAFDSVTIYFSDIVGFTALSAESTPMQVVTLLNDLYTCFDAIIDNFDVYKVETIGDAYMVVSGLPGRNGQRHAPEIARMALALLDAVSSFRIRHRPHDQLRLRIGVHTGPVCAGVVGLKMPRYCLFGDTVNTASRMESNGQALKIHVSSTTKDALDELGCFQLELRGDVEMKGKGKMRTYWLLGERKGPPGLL
PfM18AAP inh-1 – blocks P. falciparum M18 aspartyl aminopeptidase; recombinant PfM18AAP, H-Glu-NHMec fluorogenic cleavage; inhibition, % at 7.35 µM; 1.2% of 290,000 active; AID 1822;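 active = inhibition above the campaign mean inhibition over all tested compounds plus 3 SD, cut at about 28% in these data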
Rce1 inh – inhibitors of yeast Ras-converting enzyme; Q03530; yeast membranes, quenched prenylated peptide cleavage fluorescence; calls only; 0.27% of 290,000 active; AID 2563;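 active = fall in fluorescence gain of 50% or more versus controls, with final raw signal at or below 3038400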
PfM18AAP inh-2 – confirmation of Plasmodium falciparum M18 aspartyl aminopeptidase inhibitors | recombinant PfM18AAP, H-Glu-NHMec fluorogenic cleavage | shares compounds with PfM18AAP inh-1 | 28% of 2,400 active | inhibition, % at 7.35 µM;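 active = mean inhibition over replicate wells above the hit cutoff set for the earlier primary screen, cut at about 29% in these data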
CTSL1 confirm – Cathepsin L (human) inhibition, confirmation; inhibition, % at 5.96 µM; shares compounds with PfM18AAP inh-1; 2,400 tested, under 10 active; purified cathepsin L1, Z-Leu-Arg-MCA fluorescence;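 active = average inhibition across replicates above the hit cutoff set in the earlier primary screen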
Each line names hits and unclear results; the compound was inactive in the other large screens (follow-up assays come after a bar, where shown). A selection: hits, their analogues and other compounds. The true share with any hit is near 2.2%.

C=Cc1ccc2c(c1)N(C)C(=C)S2	PfM18AAP inh-1 47.1 | PfM18AAP inh-2 inactive | CTSL1 confirm inactive
CCOc1cc(N2CCOCC2)c(OCC)cc1NC(=O)CSc1ncn[nH]1	PfM18AAP inh-1 49 | PfM18AAP inh-2 inactive | CTSL1 confirm inactive
O=C(CSc1ncn[nH]1)OCN1C(=O)c2ccccc2C1=O	PfM18AAP inh-1 85 | PfM18AAP inh-2 88 | CTSL1 confirm inactive
COC(=O)C1C(O)=C(C=NCC(C)N=CC2=C(O)C(C(=O)OC)C(C)(C)CC2=O)C(=O)CC1(C)C (stereo not given)	PfM18AAP inh-1 47.0 | PfM18AAP inh-2 inactive | CTSL1 confirm inactive
COC(C/C=C\[C@@H](O)[C@H](C)OCc1ccccc1)OC	none (no result: PfM18AAP inh-1)
O=C(O)Cn1cnc2c(=S)nc[nH]c21	PfM18AAP inh-1 57 | PfM18AAP inh-2 inactive | CTSL1 confirm inactive
Nc1nonc1N/N=C\c1ccccc1	none
CC(=O)Nc1ccc(NC(=O)CC2Nc3cccc4cccc(c34)NC2=O)cc1 (stereo not given)	PfM18AAP inh-1 32.5 | PfM18AAP inh-2 inactive | CTSL1 confirm inactive
C=C(C)CSc1nnc(-c2cc(-c3ccccc3)n[nH]2)n1N	none (no result: PfM18AAP inh-1, Rce1 inh)
CCc1c(C)sc(NC(=O)/C=C/C(=O)O)c1C(N)=O	PfM18AAP inh-1 34 | PfM18AAP inh-2 inactive | CTSL1 confirm inactive
COC(=O)c1ccccc1NCCO	none
S=c1[nH]nc(-c2n[nH]c3c2CCC3)n1N=Cc1ccc(OCc2ccccc2)cc1	none (no result: PfM18AAP inh-1, Rce1 inh)
Cc1nc(/C(=N/O)C(N)=O)cs1	PfM18AAP inh-1 47.6 (no result: Rce1 inh) | PfM18AAP inh-2 38.0 | CTSL1 confirm inactive
COCc1cc(C2C(C(=O)c3ccco3)=C(O)C(=O)N2CCOCCO)ccc1O (stereo not given)	PfM18AAP inh-1 43.2 | PfM18AAP inh-2 inactive | CTSL1 confirm inactive
O=Cc1ccc(O)c(O)c1	PfM18AAP inh-1 48 | PfM18AAP inh-2 31 | CTSL1 confirm inactive
Cc1[nH]nc2c1C(c1ccc(Br)cc1)N(c1ccccc1)C2=O (stereo not given)	none (no result: PfM18AAP inh-1, Rce1 inh)
c1ccc2c(c1)NCC1CCCN21 (stereo not given)	PfM18AAP inh-1 37.4 | PfM18AAP inh-2 inactive | CTSL1 confirm inactive
O=C(/C=C/c1ccccc1)Nc1ncn[nH]1	PfM18AAP inh-1 45 (no result: PLC-gamma1 inh, PLCb3 inh) | PfM18AAP inh-2 48 | CTSL1 confirm inactive
Cc1ccc(-n2c(SCC(=O)c3ccc(O)c(O)c3)nnc2-c2ccccc2)cc1	none (no result: PfM18AAP inh-1, Rce1 inh)
O=C(O)c1ccc(N/N=C2/CCCc3ccccc32)cc1	PfM18AAP inh-1 34.4 | PfM18AAP inh-2 inactive | CTSL1 confirm inactive
NC(=O)c1cccnc1Oc1ccc(Cl)cc1	none
c1ccc(-c2c[nH]c3cccc(C4CCCCC4)c23)cc1	none (no result: PfM18AAP inh-1, Rce1 inh)
CC1(C)CC(=O)C=C(Nc2ccccc2NC(=O)c2cc(F)cc(F)c2)C1	none (no result: PfM18AAP inh-1, Rce1 inh)
Oc1ccc(-c2csc(Nc3ncccn3)n2)cc1O	PfM18AAP inh-1 64.7 | PfM18AAP inh-2 53.3 | CTSL1 confirm inactive
CC(=O)c1ccc2c(c1)N(C)c1ccccc1S2	none
CC1CCN(C2(O)C(=O)Nc3ccc(Cl)cc32)CC1 (stereo not given)	none
O=C(NNc1cc(Cl)cc(Cl)c1)c1cccs1	PfM18AAP inh-1 37 | PfM18AAP inh-2 33 | CTSL1 confirm inactive
O=C(CSc1ncn[nH]1)Nc1nc(-c2ccccc2)cs1	PfM18AAP inh-1 40.0 | PfM18AAP inh-2 46.0 | CTSL1 confirm inactive
O=C(Cc1ccccc1)NC1CCCCN(Cc2cccc(Cl)c2)C1=O (stereo not given)	none (no result: PfM18AAP inh-1, Rce1 inh)
O=C(O)c1ccc(N=Cc2c(O)ccc3oc4c(c23)CCCC4)cc1	none
O=C1CC(Sc2nnc(-c3ccccc3)o2)C(=O)N1c1ccccc1 (stereo not given)	none (no result: NPR1 activator, NPR2 activator)
CCCNC(=O)C(Cc1ccccc1)NC(=O)c1ccccc1 (stereo not given)	none (no result: PfM18AAP inh-1, Rce1 inh)
COc1ccc(/C=N\NC(=O)c2cc(O)c(O)c(O)c2)cc1COc1ccc(C(=O)OCC(C)C)cc1	PfM18AAP inh-1 31.8 | PfM18AAP inh-2 inactive | CTSL1 confirm inactive
Cc1ccc(C(=O)Nn2cnnc2)cc1S(=O)(=O)N1CCOCC1	PfM18AAP inh-1 51.2 | PfM18AAP inh-2 44.3 | CTSL1 confirm inactive
CC(=O)Nc1nonc1NC(=O)CSc1ncn[nH]1	PfM18AAP inh-1 48 | PfM18AAP inh-2 40 | CTSL1 confirm inactive
O=C(NCCc1ccccc1F)c1cc2ccccn2n1	none (no result: PfM18AAP inh-1, Rce1 inh)
Cc1nn(Cc2cccc(C(=O)NC34CC5CC(CC(C5)C3)C4)c2)c(C)c1Br	none
Cc1ccnc(NC(=S)N2CCC(Nc3cccc(C(F)(F)F)c3)CC2)c1	none (no result: PfM18AAP inh-1, Rce1 inh)
CCC(=O)c1ccc(OCC(=O)Nc2nn3cnnc3s2)cc1	PfM18AAP inh-1 66 | PfM18AAP inh-2 40 | CTSL1 confirm inactive
COC(=O)[C@]12C[C@H](CC(=O)N3CCCC3)C(=O)N(Cc3cccc4ccccc34)C1=C[C@H](C(C)C)O[C@@H]2C1CC1	none (no result: PfM18AAP inh-1, Rce1 inh)
Cc1ccc2[nH]c3nc(SCCN4CCOCC4)nnc3c2c1	none
CC1(c2ccc([N+](=O)[O-])cc2)Nc2ccccc2S1 (stereo not given)	PfM18AAP inh-1 35.5 | PfM18AAP inh-2 inactive | CTSL1 confirm inactive
CC1(C(=O)CSc2ncn[nH]2)CCC(=O)O1 (stereo not given)	PfM18AAP inh-1 58 (no result: PLC-gamma1 inh, PLCb3 inh, NPR1 activator, NPR2 activator) | PfM18AAP inh-2 70 | CTSL1 confirm inactive
O=C(CSc1ccccn1)N1CCN(c2ccc(Cl)cc2)CC1	PfM18AAP inh-1 32.7 | PfM18AAP inh-2 inactive | CTSL1 confirm inactive
Cc1ccc2c(c1)N(CCCC(=O)N(C)Cc1ccccc1F)C(=O)CO2	none (no result: PfM18AAP inh-1, Rce1 inh)
CCOC(=O)CCS(=O)(=O)c1nc(-c2ccccc2)cc(C(F)(F)F)n1	none (no result: PLC-gamma1 inh, PLCb3 inh, NPR1 activator, NPR2 activator)
CC(=O)Oc1ccc(/C=c2\sc3ncnn3c2=O)cc1	PfM18AAP inh-1 34.7 | PfM18AAP inh-2 inactive | CTSL1 confirm inactive
O=c1[nH]c(-[n+]2ccccc2)c(/C=N/NC([S-])=Nc2ccccc2)s1	none
CC(Oc1ccc2oc(-c3ccccc3)c(C(=O)O)c2c1)C(=O)O (stereo not given)	Rce1 inh inconclusive
C/C(C=Nn1c(-c2ccc(F)cc2)n[nH]c1=S)=C/c1ccco1	none (no result: PfM18AAP inh-1, Rce1 inh)
CCCNC(=O)c1ccc2c(=O)c(O)c(-c3ccc(Cl)c([N+](=O)[O-])c3)[nH]c2c1	none (no result: PfM18AAP inh-1)
O=C(COC(=O)c1cnccn1)c1ccc([N+](=O)[O-])cc1	PfM18AAP inh-1 39.8 | PfM18AAP inh-2 inactive | CTSL1 confirm inactive
